# Experimental data as given in the supplement of paper PMC8728848.
# Shown is part of a subset that was picked to be rich in the strongest signals.
# B1: Epa19 (Candida glabrata) (protein)
# chain: MGSSHHHHHHSSGLVPRGSHMASSKDPTRFPIGCSPQVLKTQPGLAVKLYSYGHPVPGCSYITYQYPDFPRSGYKKERKLADITGVNGKIDIDLKPNDPCRVLTGHLPSNYNYPDTLTYTNFTMILYGYFQPKVTGYHTFNLEADDLLFMNLGAGNAFDCCKAESTLDNFGNYQSYSLWGSDYAKANITVFLVSGVYYPIRLFYVNRDNNAVIDFSFTTEFDKEKVHDFTSYFFSASDGEQCPGSV
# How the values were obtained:
# Assay in all cases: glycan array binding signal (z-score within array); higher = stronger binding
# Conditions in all cases: glycan notation: IUPAC condensed, linker removed
# Fuc(a1-2)Gal = molecular target: Fuc(a1-2)Gal
# In short: (§1)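 The binding signal is a Z-score computed within each array. Data were drawn from 3228 arrays in the Consortium for Functional Glycomics database, restricted to those with a known protein sequence. Scores were averaged over arrays of the same protein sequence at different concentrations or buffers, and over linkers, and negative values can be taken as non-binding.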
# [1] = molecular target: Fuc(a1-2)Gal(b1-3)GlcNAc(b1-2)Man(a1-3)[Fuc(a1-2)Gal(b1-3)GlcNAc(b1-2)Man(a1-6)]Man(b1-4)GlcNAc(b1-4)GlcNAc
# In short: as §1
# [2] = molecular target: Fuc(a1-2)Gal(b1-3)GlcNAc(b1-3)[Gal(b1-4)GlcNAc(b1-6)]Gal(b1-4)Glc
# In short: as §1
# [3] = molecular target: Fuc(a1-2)Gal(b1-4)Fuc(a1-3)]GlcNAc(b1-2)Man(a1-3)[Fuc(a1-2)Gal(b1-4)[Fuc(a1-3)]GlcNAc(b1-2)Man(a1-6)]Man(b1-4)GlcNAc(b1-4)GlcNAc
# In short: as §1
# Fuc(a1-2)Gal(b1-4)GlcNAc = molecular target: Fuc(a1-2)Gal(b1-4)GlcNAc
# In short: as §1
# Fuc(a1-2)[Gal(a1-3)]Gal = molecular target: Fuc(a1-2)[Gal(a1-3)]Gal
# In short: as §1
# [4] = molecular target: Fuc(a1-2)[Gal(a1-3)]Gal(b1-4)GlcNAc(b1-2)Man
# In short: as §1
# [5] = molecular target: Fuc(a1-2)[GalNAc(a1-3)]Gal(b1-3)GlcNAc(b1-3)GalNAc
# In short: as §1
# [6] = molecular target: Fuc(a1-2)[GalNAc(a1-3)]Gal(b1-4)GlcNAc(b1-6)GalNAc
# In short: as §1
# [7] = molecular target: Fuc(a1-2)[GalNAc(a1-3)]Gal(b1-4)[Fuc(a1-3)]GlcNAc
# In short: as §1
# [8] = molecular target: Fuc(a1-2)[GalNAc(a1-3)]Gal(b1-4)[Fuc(a1-3)]GlcNAc(b1-3)GalNAc
# In short: as §1
# [9] = molecular target: Fuc(a1-3)[Gal(b1-4)]GlcNAc(b1-2)Man
# In short: as §1
# [10] = molecular target: Gal(a1-3)Gal(b1-4)[Fuc(a1-3)]GlcNAc(b1-2)Man(a1-3)[Gal(a1-3)Gal(b1-4)[Fuc(a1-3)]GlcNAc(b1-2)Man(a1-6)]Man(b1-4)GlcNAc(b1-4)GlcNAc
# In short: as §1
# [11] = molecular target: Gal(a1-4)Gal(b1-3)GlcNAc(b1-2)Man(a1-3)[Gal(a1-4)Gal(b1-3)GlcNAc(b1-2)Man(a1-6)]Man(b1-4)GlcNAc(b1-4)GlcNAc
# In short: as §1
# Gal(b1-2)Gal = molecular target: Gal(b1-2)Gal
# In short: as §1
# Gal(b1-3)GalNAc = molecular target: Gal(b1-3)GalNAc
# In short: as §1
# [12] = molecular target: Gal(b1-3)GlcNAc(b1-3)GalNAc
# In short: as §1
# [13] = molecular target: Gal(b1-3)[Neu5Ac(b2-6)]GalNAc
# In short: as §1
# [14] = molecular target: Gal(b1-4)GalNAc(a1-3)[Fuc(a1-2)]Gal(b1-4)GlcNAc
# In short: as §1
# Gal(b1-4)Glc6S = molecular target: Gal(b1-4)Glc6S
# In short: as §1
# [15] = molecular target: Gal(b1-4)GlcNAc(b1-2)Man(a1-6)[GlcNAc(b1-2)Man(a1-3)]Man(b1-4)GlcNAc(b1-4)GlcNAc
# In short: as §1
# [16] = molecular target: Gal(b1-4)GlcNAc(b1-2)[Gal(b1-4)GlcNAc(b1-6)]Man(a1-6)[Gal(b1-4)GlcNAc(b1-2)Man(a1-3)]Man(b1-4)GlcNAc(b1-4)GlcNAc
# In short: as §1
# [17] = molecular target: Gal(b1-4)GlcNAc(b1-3)Gal(b1-4)GlcNAc(b1-2)Man(a1-3)[Gal(b1-4)GlcNAc(b1-3)Gal(b1-4)GlcNAc(b1-2)Man(a1-6)]Man(b1-4)GlcNAc(b1-4)GlcNAc
# In short: as §1
# [18] = molecular target: Gal(b1-4)GlcNAc(b1-3)Gal(b1-4)GlcNAc(b1-2)[Gal(b1-4)GlcNAc(b1-3)Gal(b1-4)GlcNAc(b1-6)]Man(a1-6)[Gal(b1-4)GlcNAc(b1-3)Gal(b1-4)GlcNAc(b1-2)Man(a1-3)]Man(b1-4)GlcNAc(b1-4)GlcNAc
# In short: as §1
# [19] = molecular target: Gal(b1-4)GlcNAc(b1-3)Gal(b1-4)GlcNAc(b1-3)Gal(b1-4)GlcNAc(b1-2)Man(a1-3)[Gal(b1-4)GlcNAc(b1-3)Gal(b1-4)GlcNAc(b1-3)Gal(b1-4)GlcNAc(b1-2)Man(a1-6)]Man(b1-4)GlcNAc(b1-4)[Fuc(a1-6)]GlcNAc
# In short: as §1
# [20] = molecular target: Gal(b1-4)GlcNAc(b1-3)Gal(b1-4)GlcNAc(b1-3)Gal(b1-4)GlcNAc(b1-3)Gal(b1-4)GlcNAc(b1-2)[Gal(b1-4)GlcNAc(b1-3)Gal(b1-4)GlcNAc(b1-3)Gal(b1-4)GlcNAc(b1-3)Gal(b1-4)GlcNAc(b1-6)]Man(a1-6)[Gal(b1-4)GlcNAc(b1-3)Gal(b1-4)GlcNAc(b1-3)Gal(b1-4)GlcNAc(b1-3)Gal(b1-4)GlcNAc(b1-2)Man(a1-3)]Man(b1-4)GlcNAc(b1-4)[Fuc(a1-6)]GlcNAc
# In short: as §1
# [21] = molecular target: Gal(b1-4)GlcNAc(b1-3)Gal(b1-4)GlcNAc(b1-3)[Gal(b1-4)GlcNAc(b1-3)Gal(b1-4)GlcNAc(b1-6)]GalNAc
# In short: as §1
# [22] = molecular target: Gal(b1-4)GlcNAc(b1-6)GalNAc
# In short: as §1
# [23] = molecular target: Gal(b1-4)GlcNAc(b1-6)[Gal(b1-3)]GalNAc
# In short: as §1
# [24] = molecular target: Gal3S(b1-4)[Fuc(a1-3)]GlcNAc6S
# In short: as §1
binder,measurement,setting,value
B1,glycan array binding signal (z-score),Fuc(a1-2)Gal,-0.231
same,glycan array binding signal (z-score),[1],0.072
same,glycan array binding signal (z-score),[2],-0.333
same,glycan array binding signal (z-score),[3],2.57
same,glycan array binding signal (z-score),Fuc(a1-2)Gal(b1-4)GlcNAc,-0.459
same,glycan array binding signal (z-score),Fuc(a1-2)[Gal(a1-3)]Gal,-0.947
same,glycan array binding signal (z-score),[4],0.045
same,glycan array binding signal (z-score),[5],2.07
same,glycan array binding signal (z-score),[6],0.209
same,glycan array binding signal (z-score),[7],-0.301
same,glycan array binding signal (z-score),[8],1.08
same,glycan array binding signal (z-score),[9],-0.217
same,glycan array binding signal (z-score),[10],2.47
same,glycan array binding signal (z-score),[11],-0.21
same,glycan array binding signal (z-score),Gal(b1-2)Gal,-0.099
same,glycan array binding signal (z-score),Gal(b1-3)GalNAc,-0.306
same,glycan array binding signal (z-score),[12],-0.204
same,glycan array binding signal (z-score),[13],2.39
same,glycan array binding signal (z-score),[14],-0.193
same,glycan array binding signal (z-score),Gal(b1-4)Glc6S,2.4
same,glycan array binding signal (z-score),[15],0.102
same,glycan array binding signal (z-score),[16],-1.26
same,glycan array binding signal (z-score),[17],2.29
same,glycan array binding signal (z-score),[18],0.736
same,glycan array binding signal (z-score),[19],0.256
same,glycan array binding signal (z-score),[20],0.024
same,glycan array binding signal (z-score),[21],1.4
same,glycan array binding signal (z-score),[22],-0.146
same,glycan array binding signal (z-score),[23],0.35
same,glycan array binding signal (z-score),[24],0.49
